Records with an inconclusive call do not appear. Entries that show only a call come without a potency. Some compounds were tested as several samples or in several runs, with calls that do not always agree. Active and inactive are the calls of the source. Calls follow the shape of the dose curve; as a rule, active = well fitted activation curve with a large enough effect in the repeat runs; inconclusive = weak or mixed curves; inactive = flat fitted curve, though single readings scatter.
Assay: A CellTox Green Cytotoxicity Assay to monitor cytotoxicity in HEK293 cells - 32 hour (AID 1224881); also: nearly all actives have a fitted effect of over 40% in size
Settings: CellTox Green fluorescence; series mostly up to 76.8 µM
Procedure, shortened: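 Fluorescence from a DNA-binding dye excluded by viable cells was measured repeatedly in the same HEK293 wells (600 cells/well) during continuous compound exposure at 37 C. Each assay gives one read point: 0, 8, 16, 24, 32 or 40 h.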
Potency is read from the fitted curve at half-maximal effect.

Row | Structure (SMILES) | Potency
1 | Nn1cnnc1 | inactive
2 | CCCCC(CC)COC(=O)Cl (stereo not drawn) | inactive
3 | CCCCCCCCOC(=O)c1ccccc1C(=O)OCCCCCCCC | inactive
4 | COC(=O)c1sccc1S(=O)(=O)NC(=O)Nc1nc(C)nc(OC)n1 | inactive
5 | COP(=S)(OC)Oc1cc(Cl)c(Cl)cc1Cl | inactive
6 | O=c1oc2ccccc2c(O)c1C(CC(O)c1ccc(-c2ccc(Br)cc2)cc1)c1ccccc1 (stereo not drawn) | inactive
7 | CCC(C)c1cc([N+](=O)[O-])cc([N+](=O)[O-])c1O (stereo not drawn) | inactive
8 | CC(C)=CC1C(C(=O)OCc2coc(Cc3ccccc3)c2)C1(C)C (stereo not drawn) | inactive
9 | N#CC(Br)Br | inactive
10 | CCN(CC)C(=O)/C(Cl)=C(\C)OP(=O)(OC)OC | inactive
11 | CC(C)(c1cc(Cl)c(O)c(Cl)c1)c1cc(Cl)c(O)c(Cl)c1 | inactive
12 | CCCCCCOC(=O)c1ccccc1C(=O)OCCCCCC | inactive
13 | Oc1cc(Cl)ccc1Oc1ccc(Cl)cc1Cl | 22.4 µM (active)
14 | O=P(Oc1ccccc1)(Oc1ccccc1)Oc1ccccc1 | inactive
15 | Oc1ccc(-c2ccccc2)cc1 | 24.2 µM (active) and inactive
16 | CC(C)(C)c1ccccc1O | 44.2 µM (active) and inactive
17 | CCCCCCCCCCCOC(=O)c1ccccc1C(=O)OCCCCCCCCCCC | inactive
18 | C[C@]12CCC(=O)C(O)=C1CC[C@@H]1[C@@H]2CC[C@]2(C)C(=O)CC[C@@H]12 | inactive
19 | CCCCN(CC)c1c([N+](=O)[O-])cc(C(F)(F)F)cc1[N+](=O)[O-] | inactive

Row | Structure (SMILES) | Potency
20 | Cc1ccc(OP(=O)(Oc2ccc(C)cc2)Oc2ccc(C)cc2)cc1 | inactive
21 | CC(C)Oc1cc(-n2nc(C(C)(C)C)oc2=O)c(Cl)cc1Cl | 608 nM (active) and inactive
22 | CC(C)NC(C)C | inactive
23 | CCOP(=S)(OCC)O/N=C(\C#N)c1ccccc1 | inactive
24 | Cc1ccc2c(c1N)C(=O)c1ccccc1C2=O | inactive
25 | O=S(=O)(Oc1ccc(Cl)cc1)c1ccc(Cl)cc1 | inactive
26 | COP(=S)(OC)Oc1ccc([N+](=O)[O-])cc1 | inactive
27 | OCC(O)CO | inactive
28 | CCOCN(C(=O)CCl)c1c(C)cccc1CC | inactive
29 | C=CC(=O)OCCO | inactive
30 | Nc1ccc(-c2ccc(N)c(N)c2)cc1N | inactive
31 | c1ccc(-c2cccc(-c3ccccc3)c2)cc1 | inactive
32 | Brc1ccc(Oc2cc(Br)c(Br)cc2Br)c(Br)c1 | inactive
33 | O=Cc1ccco1 | 23.7 µM (active)
34 | NNC(=S)NN | inactive
35 | CCCCCCCCC(=O)NCc1ccc(O)c(OC)c1 | inactive
36 | CCOc1cc(C=O)ccc1O | inactive
37 | CCCCNC(=O)n1c(NC(=O)OC)nc2ccccc21 | inactive
38 | Cc1cc(C)cc(C)c1 | inactive

— PubChem BioAssay (Tox21)
